Screening data (PubChem BioAssay)
Many of the other results were omitted from the sample, so hits are more common in it than they were.
IDE exosite FP = exo-site inhibitors of human IDE, primary screen, biochemical, fluorescence anisotropy, probe displacement; Insulin-degrading enzyme (Homo sapiens), P14735; purified IDE, FL-6b probe fluorescence polarization; stronger effect = lower value; z-score at 20 µM; hit rate 6.3% among 17,000; AID 1259349, 2017;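 active = z-score of -3 or lower, meaning strong loss of probe binding signal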;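 note: His-tagged human IDE residues 42-1019 made in E. coli with 30 nM FL-6b probe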
Target sequence (P14735 42-1019 limits assumed): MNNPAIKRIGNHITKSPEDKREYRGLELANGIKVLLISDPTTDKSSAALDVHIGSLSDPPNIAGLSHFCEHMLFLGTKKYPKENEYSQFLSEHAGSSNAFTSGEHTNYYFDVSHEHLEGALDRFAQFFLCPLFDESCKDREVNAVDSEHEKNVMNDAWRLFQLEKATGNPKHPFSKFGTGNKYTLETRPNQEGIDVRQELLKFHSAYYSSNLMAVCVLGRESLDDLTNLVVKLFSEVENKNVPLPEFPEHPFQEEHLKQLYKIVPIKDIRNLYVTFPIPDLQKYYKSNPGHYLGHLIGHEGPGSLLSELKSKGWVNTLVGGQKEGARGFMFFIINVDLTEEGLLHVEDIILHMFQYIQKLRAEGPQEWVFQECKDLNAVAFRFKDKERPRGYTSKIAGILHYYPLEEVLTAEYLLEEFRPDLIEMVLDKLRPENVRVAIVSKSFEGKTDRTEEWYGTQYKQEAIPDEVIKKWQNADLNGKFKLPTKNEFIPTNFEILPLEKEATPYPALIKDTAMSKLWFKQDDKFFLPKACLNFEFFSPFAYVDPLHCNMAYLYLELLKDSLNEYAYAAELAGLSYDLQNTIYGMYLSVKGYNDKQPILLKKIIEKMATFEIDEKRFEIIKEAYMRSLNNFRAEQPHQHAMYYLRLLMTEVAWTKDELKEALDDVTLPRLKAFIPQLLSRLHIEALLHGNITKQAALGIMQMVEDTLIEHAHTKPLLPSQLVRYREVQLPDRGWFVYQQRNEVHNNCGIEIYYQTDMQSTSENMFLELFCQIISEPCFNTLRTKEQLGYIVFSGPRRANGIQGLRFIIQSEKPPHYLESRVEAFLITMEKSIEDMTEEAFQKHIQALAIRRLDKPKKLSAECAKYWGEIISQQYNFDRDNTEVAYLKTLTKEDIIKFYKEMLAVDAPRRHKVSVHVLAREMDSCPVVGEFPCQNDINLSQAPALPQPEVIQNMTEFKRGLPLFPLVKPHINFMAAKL
* marks the source's active call; other numbers are inactive results; ! = not confirmed by another sample.

SMILES	IDE exosite FP
Cc1noc(C)c1NC(=O)N(C)C[C@H]1OCCCC[C@@H](C)Oc2ccc(NC(=O)Nc3ccc(C(F)(F)F)cc3)cc2C(=O)N([C@H](C)CO)C[C@@H]1C	1.7
Cc1ccccc1S(=O)(=O)N1CCCCN2[C@H](CO)[C@@H](c3ccc(-c4cccc(F)c4)cc3)[C@@H]2C1	-7.3*
CCC(=O)N1CCCCN2[C@H](CO)[C@@H](c3ccc(/C=C/c4ccccc4)cc3)[C@@H]2C1	-4.5*
O=C(Cc1cccnc1)N1CC(=O)N2[C@@H](CO)[C@H](c3ccc(/C=C/c4ccccc4)cc3)[C@@H]2C1	-2.7
CN(C)C(=O)c1cccc(-c2ccc([C@@H]3[C@@H](CO)N4C(=O)CN(C(=O)C5CCCCC5)C[C@@H]34)cc2)c1	2.8
N#C[C@H]1N[C@H](CO)[C@H]1c1ccccc1	3.8
COc1ccccc1S(=O)(=O)N[C@H]1C=C[C@@H](CC(=O)N2CCOCC2)O[C@H]1CO	0.42
CO[C@H]1CN(C)C(=O)c2cc(NS(C)(=O)=O)ccc2OC[C@H](C)N(Cc2cncnc2)C[C@H]1C	1.7
COc1cccc(C#Cc2ccc([C@H]3[C@@H](CO)N4C(=O)CN(C(=O)c5ccncc5)C[C@@H]34)cc2)c1	-7.3*
COc1ccc2c3c(n(C)c2c1)[C@@H](CO)N(C(=O)NC(C)C)CC31CCN(Cc2nccs2)CC1	0.26
COc1ccccc1C#Cc1ccc([C@H]2[C@H]3CN(S(C)(=O)=O)CCCCN3[C@H]2CO)cc1	-9.8*
COc1ccc(NC(=O)N2CC(=O)N3[C@H](CO)[C@@H](c4ccc(-c5ccc(C)cc5)cc4)[C@@H]3C2)cc1	-1
CCS(=O)(=O)N1CC(=O)N2[C@H](CO)[C@@H](c3ccc(C#CC4CCCCC4)cc3)[C@H]2C1	-0.15
CCN(C[C@H]1[C@H](c2ccccc2)[C@@H](CO)N1C(C)=O)C(=O)c1cccc(F)c1	1.1
O=C(C1CCOCC1)N1CC(=O)N2[C@@H](CO)[C@H](c3ccc(Br)cc3)[C@@H]2C1	4.2
COCC(=O)N1[C@H](C#N)[C@@H](c2ccccc2C2=CCCC2)[C@@H]1CO	-0.16
O=C(CN1CCOCC1)N1CCCCN2[C@H](C1)[C@H](c1ccc(C#Cc3ccccc3F)cc1)[C@@H]2CO	-6.1*
O=S(=O)(c1ccccc1)N1CC2(C1)[C@H](c1ccccc1)[C@H](CO)N2CC1CCOCC1	-0.094
C/C=C/c1ccc([C@@H]2[C@H]3CN(Cc4ccc(C)cc4)CC(=O)N3[C@H]2CO)cc1	2
N#C[C@H]1[C@H](c2ccc(C#Cc3ccc(F)cc3)cc2)[C@H](CO)N1C(=O)Nc1ccc(F)cc1	3.2
COc1ccccc1-c1ccc([C@H]2[C@@H](CO)N3CCCCN(C(=O)NC4CCCC4)C[C@@H]23)cc1	-9.3*
O=C(Nc1ccccc1Cl)N1C[C@H]2[C@@H](c3ccccc31)[C@H](CO)N2C(=O)c1cccnc1	1.7
Cc1ccccc1-c1ccc([C@@H]2[C@H](CO)N3CCCCN(C(=O)c4cccnc4)C[C@@H]23)cc1	-8.4*
COCC(=O)N1CC2(CCN(C(=O)c3cccnc3)CC2)c2c([nH]c3cc(OC)ccc23)[C@@H]1CO	-0.12
C/C=C/c1ccc([C@@H]2[C@H](CO)N3C(=O)CN(C(=O)Nc4ccc(OC)cc4)C[C@@H]23)cc1	1.3
SMILES	IDE exosite FP
C[C@H](O)C#Cc1ccc([C@H]2[C@H]3CN(C(=O)c4ccc5c(c4)OCO5)CCCCN3[C@H]2CO)cc1	-0.051
COCC#Cc1ccc([C@H]2[C@H](CO)N3CCCCN(S(=O)(=O)c4ccccc4F)C[C@@H]23)cc1	1.1
O=C(c1ccc2c(c1)OCO2)N1C[C@H]2[C@@H](c3ccccc31)[C@@H](CO)N2Cc1cccnc1	2.2
COc1ccccc1S(=O)(=O)N1[C@@H]2CNC[C@H]1C2c1ccc(-c2ccncc2)cc1 (stereo not given in full)	0.19
O=C(c1ccccn1)N1CC(=O)N2[C@H](CO)[C@@H](c3ccc(C#CCc4ccccc4)cc3)[C@H]2C1	-1.9
CC(C)C#Cc1ccc([C@H]2[C@@H](C#N)N(C(=O)C3CCC3)[C@@H]2CO)cc1	2
O=C(C[C@H]1C[C@@H]2c3cc(NS(=O)(=O)c4ccccc4)ccc3O[C@@H]2[C@@H](CO)O1)NCC(F)(F)F	0.48
CCCC#Cc1ccc([C@H]2[C@@H](CO)N3CCCCN(Cc4ccncc4)C[C@H]23)cc1	-1.6
COc1cccc(NC(=O)N2CC(=O)N3[C@@H](CO)[C@H](c4ccc(Br)cc4)[C@@H]3C2)c1	0.13
COc1ccccc1-c1ccc([C@@H]2[C@@H](C#N)N(C(=O)C3CC3)[C@H]2CO)cc1	-11*
